Read-out in assay [1]: Vascular cell adhesion molecule 1 (VCAM1), VCAM1 (gene 7412)
In words: BSK_hDFCGF_VCAM1: BioMAP Diversity Plus: hDFCGF Assay for Vascular cell adhesion molecule 1 (VCAM1) Biomarker Activity (AID 2283065).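 For AC50: VCAM-1 protein level quantified by ELISA after 24 h chemical exposure.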 The note with it: primary human foreskin fibroblasts; actives raise or lower the signal. Summed up:
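Measured after 24 h chemical treatment of primary human skin fibroblasts, VCAM-1 was detected by ELISA and concentration-response analysed in both directions versus DMSO vehicle.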

Read-out in assay [2]: Intercellular Adhesion Molecule 1 (ICAM1), ICAM1 (gene 3383)
In words: BSK_KF3CT_ICAM1: BioMAP Diversity Plus: KF3CT Assay for Intercellular Adhesion Molecule 1 (ICAM1) Biomarker Activity (AID 2283067). The note with it: primary human keratinocytes with fibroblasts; actives raise or lower the signal. The method, boiled down:
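Bidirectional curve fitting against a DMSO baseline was applied to ICAM-1 ELISA signal from primary human skin co-cultures harvested 24 h after treatment, with SRB staining of parallel wells for overt cytotoxicity.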

Read-out in another assay: CD40, CD40 (gene 958)
In words: BSK_LPS_CD40: BioMAP Diversity Plus: LPS Assay for CD40 Biomarker Activity (AID 2283076). The note with it: primary human HUVEC with PBMC; actives raise or lower the signal. The method, boiled down:
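Using a multiplexed primary human co-culture (umbilical vein endothelium plus PBMC), CD40 was read by ELISA 24 h after dosing, with cytotoxicity tracked by sulforhodamine B staining of parallel cultures and activity fitted bidirectionally versus DMSO.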

Read-out in assay [3]: E-selectin (Homo sapiens) (UniProt P16581)
Nature of the assay: BSK_LPS_Eselectin: BioMAP Diversity Plus: LPS Assay for Eselectin Biomarker Activity (AID 2283077). The note with it: primary human HUVEC with PBMC; actives raise or lower the signal. The method, boiled down: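 Dose chemical onto LPS-driven HUVEC/PBMC co-culture; after 24 h, run ELISA for E-selectin; fit up- and down-going responses relative to DMSO control.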

Read-out in assay [4]: Monocyte Chemoattractant Protein-1 (MCP1), CCL2 (gene 6347)
In words: BSK_LPS_MCP1: BioMAP Diversity Plus: LPS Assay for Monocyte Chemoattractant Protein-1 (MCP1) Biomarker Activity (AID 2283081).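 For AC50: secreted MCP-1 protein quantified by ELISA in culture supernatant.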 The note with it: primary human HUVEC with PBMC; actives raise or lower the signal. Summed up: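 Values derive from bidirectional fitting against DMSO of ELISA-measured MCP-1 in a human primary endothelial and mononuclear cell co-culture, 24 h after chemical addition under LPS activation.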

Assay [5] is described as follows: BSK_LPS_PGE2: BioMAP Diversity Plus: LPS Assay for Prostaglandin E2 (PGE2) Biomarker Activity (AID 2283082).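 For AC50: secreted prostaglandin E2 measured by ELISA in LPS-stimulated co-culture.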 The note with it: primary human HUVEC with PBMC; actives raise or lower the signal. Summed up:
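Endpoint derived from bidirectional curve fitting versus DMSO of ELISA-measured PGE2 in LPS-stimulated human primary vascular co-culture (HUVEC with PBMC) harvested at 24 h.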

Read-out in assay [6]: Macrophage colony-stimulating factor (MCSF), CSF1 (gene 1435)
Nature of the assay: BSK_LPS_MCSF: BioMAP Diversity Plus: LPS Assay for Macrophage colony-stimulating factor (MCSF) Biomarker Activity (AID 2283083). The note with it: primary human HUVEC with PBMC; actives raise or lower the signal. The method, boiled down: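 Bidirectional fit versus DMSO of ELISA-measured M-CSF in co-cultured human umbilical vein endothelial cells and PBMC, sampled 24 h after dosing.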

Read-out in assay [7]: CD69, CD69 (gene 969)
In words: BSK_SAg_CD69: BioMAP Diversity Plus: SAg Assay for CD69 Biomarker Activity (AID 2283089).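 For AC50: cell surface CD69 protein quantified by ELISA with fluorescence detection.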 The note with it: primary human HUVEC with PBMC; actives raise or lower the signal. Summed up:
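HUVEC co-cultured with PBMC were dosed with chemical, and CD69 was measured by ELISA with fluorescence read-out 24 h later. Bidirectional curve fitting used DMSO as negative control and activity baseline.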

Assay [8] is described as follows: BSK_SAg_PBMCCytotoxicity: PBMC Cytotoxicity Assessment in the BioMAP Diversity Plus: SAg Assay (AID 2283093).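 Note: PBMC viability measured as Alamar Blue reduction fluorescence at 546/580 nm; fitted both ways against DMSO so a hit may be loss or gain of signal.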 The note with it: primary human HUVEC with PBMC. The method, boiled down:
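HUVEC/PBMC co-culture; PBMC exposed to chemical 1 h before SEB and TSST-1 activation (20 ng/mL each), incubated 90 h, then Alamar Blue 6 h, fluorescence 546/580 nm. Bidirectional fit versus DMSO baseline.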

Read-out in assay [9]: Interferon-inducible T-cell alpha chemoattractant (ITAC), CXCL11 (gene 6373)
In words: BSK_hDFCGF_ITAC: BioMAP Diversity Plus: hDFCGF Assay for Interferon-inducible T-cell alpha chemoattractant (ITAC) Biomarker Activity (AID 2284251). The note with it: primary human foreskin fibroblasts. The method, boiled down: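 Primary human foreskin fibroblasts (hDFCGF system) treated for 24 h; I-TAC quantified by ELISA. Gain-direction fitting versus DMSO; parallel SRB staining of total protein flagged overt cytotoxicity.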

Read-out in assay [10]: Intercellular Adhesion Molecule 1 (ICAM1), ICAM1 (gene 3383)
Nature of the assay: BSK_BE3C_ICAM1: BioMAP Diversity Plus: BE3C Assay for Intercellular Adhesion Molecule 1 (ICAM1) Biomarker Activity (AID 2284278).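 For outcome: cell-surface ICAM-1 protein level quantified by ELISA.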 The note with it: primary human bronchial epithelial cells. Summed up: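 Measured by ELISA: ICAM-1 expressed by primary human bronchial epithelial cells 24 h after compound treatment, with upward-direction fitting versus DMSO vehicle.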

Read-out in assay [11]: Epidermal growth factor receptor (EGFR), EGFR (gene 1956)
In words: BSK_BE3C_EGFR: BioMAP Diversity Plus: BE3C Assay for Epidermal growth factor receptor (EGFR) Biomarker Activity (AID 2284281). The note with it: primary human bronchial epithelial cells. Summed up: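 Human primary bronchial epithelial cells (BE3C system) dosed with chemicals; EGFR measured by ELISA at 24 h, fitted in the positive direction relative to DMSO. Cytotoxicity tracked in parallel cultures by SRB total-protein staining.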

Read-out in another assay: KRT18 (gene 3875)
In words: BSK_BE3C_Keratin818: BioMAP Diversity Plus: BE3C Assay for Keratin 818 Biomarker Activity (AID 2284282). The note with it: primary human bronchial epithelial cells. The method, boiled down: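 BE3C: human bronchial epithelial primary cells, 24 h exposure, Keratin 8/18 ELISA; DMSO = negative control/baseline; cytotoxicity by parallel SRB stain (0.1% SRB after 10% TCA fixation, 560 nm).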

Read-out in assay [12]: Matrix Metallopeptidase 9 (MMP9), MMP9 (gene 4318)
In words: BSK_BE3C_MMP9: BioMAP Diversity Plus: BE3C Assay for Matrix Metallopeptidase 9 (MMP9) Biomarker Activity (AID 2284283). The note with it: primary human bronchial epithelial cells. The method, boiled down: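 Endpoint is the ELISA MMP-9 signal in human primary bronchial epithelial cultures taken 24 h after chemical dosing. DMSO serves as negative control and baseline, with gain-of-signal fitting.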

Read-out in assay [13]: TIMP metallopeptidase inhibitor 2 (TIMP2), TIMP2 (gene 7077)
Nature of the assay: BSK_hDFCGF_TIMP2: BioMAP Diversity Plus: hDFCGF Assay for TIMP metallopeptidase inhibitor 2 (TIMP2) Biomarker Activity (AID 2284289). The note with it: primary human foreskin fibroblasts. The method, boiled down:
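Primary human foreskin fibroblasts in the hDFCGF system, dosed for 24 h; TIMP-2 level measured by ELISA, fitted in the positive direction against DMSO; cytotoxicity checked in parallel by sulforhodamine B total protein staining.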

Read-out in assay [14]: CD69, CD69 (gene 969)
Nature of the assay: BSK_LPS_CD69: BioMAP Diversity Plus: LPS Assay for CD69 Biomarker Activity (AID 2284303). The note with it: primary human HUVEC with PBMC. The method, boiled down: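 Human umbilical vein endothelial cells co-cultured with PBMC under LPS stimulation, chemical exposure 24 h; cell-surface CD69 measured by ELISA and fitted in the positive direction versus DMSO.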

Assay [15] is described as follows: ATG_PBREM_CIS: Attagene CIS-FACTORIAL HepG2 Assay for human Phenobarbital-responsive Enhancer Module (PBREM) (AID 2282955). The note with it: HepG2 PBREM cis-reporter, Attagene multiplexed transcription; actives raise or lower the signal. The method, boiled down:
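After a 24 h incubation with test chemical, transfected HepG2 cells yield total RNA; reporter-specific RT-PCR products are fluorescently labelled, HpaI-digested and resolved by capillary electrophoresis against ROX size standards.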

Assay [16] is described as follows: ATG_Ets_CIS: Attagene CIS-FACTORIAL HepG2 Assay for human Erythroblast Transformation Specific (ETS) (AID 2282941). The note with it: HepG2 ETS cis-reporter transcription, actives raise or lower the signal. The method, boiled down: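 HepG2 cells transfected with multiple cis-regulated reporter units measuring endogenous ETS-driven transcription, 24 h after dosing. Reporter mRNA quantified by RT-PCR with capillary electrophoresis; bidirectional fit relative to DMSO.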

Assay [17] can be described thus: ATG_M_61_CIS: Attagene CIS-FACTORIAL HepG2 Assay for M61 Transcription Factor (Internal Marker) (AID 2282937). The note with it: HepG2 Attagene CIS-FACTORIAL M61 internal marker reporter; actives raise or lower the signal. Summed up: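 Fluorescence from labelled cDNA fragments, separated by capillary electrophoresis, quantifies reporter induction. HepG2 cells bearing transiently transfected cis-promoter MRTUs were incubated with test chemical for 24 h; DMSO defined baseline for gain/loss fitting.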

Assay [18] has as its target mouse Estrogen Receptor alpha (Era), Esr1 (gene 13982) (UniProt P19785). In words: NVS_NR_mERa: NovaScreen (NVS) Nuclear Receptor Binding Assay for mouse Estrogen Receptor alpha (Era) (AID 2283378; active = hit-call score of the fitted dose curve at least 0.9, where 1 is the maximum;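 note: hit means loss of bound radioligand signal relative to DMSO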). Summed up: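 Measurements come from scintillation counting after filtration, taken 18 hours after chemicals were added to a cell-free mouse Era preparation with radioligand. Screening was duplicate at 25 uM, with concurrent positive and negative controls and confirmatory concentration series for actives.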

The AC50 is the concentration at which the activity in the assay is half-maximal.

Where “and” joins values, the source holds several entries; their conditions need not be identical. Equal entries are not always repeated. Results filed as inconclusive are left out. Some structures have more than one record in an assay (separate samples or runs), and their calls can disagree. Calls of active or inactive are those of the source. Rule for the calls, unless noted: active = hit-call score of the fitted dose curve at least 0.9, where 1 is the maximum; inactive = score below 0.9.

Chain of E-selectin (Homo sapiens) (P16581 whole entry, looked up): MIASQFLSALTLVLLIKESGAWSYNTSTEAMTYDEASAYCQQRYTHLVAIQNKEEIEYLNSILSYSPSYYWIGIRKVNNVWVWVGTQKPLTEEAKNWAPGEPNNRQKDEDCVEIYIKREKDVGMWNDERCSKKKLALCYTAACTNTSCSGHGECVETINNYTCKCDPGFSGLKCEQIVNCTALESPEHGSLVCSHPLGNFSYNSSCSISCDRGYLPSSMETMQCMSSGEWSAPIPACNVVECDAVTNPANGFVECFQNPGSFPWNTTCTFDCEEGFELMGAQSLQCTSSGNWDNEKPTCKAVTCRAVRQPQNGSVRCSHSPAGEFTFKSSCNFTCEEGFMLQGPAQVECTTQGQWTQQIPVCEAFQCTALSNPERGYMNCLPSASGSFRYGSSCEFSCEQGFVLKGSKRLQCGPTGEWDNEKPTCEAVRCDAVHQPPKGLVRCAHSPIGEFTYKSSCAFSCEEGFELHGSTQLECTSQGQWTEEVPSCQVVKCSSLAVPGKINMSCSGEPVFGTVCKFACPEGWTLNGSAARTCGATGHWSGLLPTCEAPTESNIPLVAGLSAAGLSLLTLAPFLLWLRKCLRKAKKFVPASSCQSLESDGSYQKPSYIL
Chain of mouse Estrogen Receptor alpha (Era), Esr1 (gene 13982) (P19785 whole entry, looked up): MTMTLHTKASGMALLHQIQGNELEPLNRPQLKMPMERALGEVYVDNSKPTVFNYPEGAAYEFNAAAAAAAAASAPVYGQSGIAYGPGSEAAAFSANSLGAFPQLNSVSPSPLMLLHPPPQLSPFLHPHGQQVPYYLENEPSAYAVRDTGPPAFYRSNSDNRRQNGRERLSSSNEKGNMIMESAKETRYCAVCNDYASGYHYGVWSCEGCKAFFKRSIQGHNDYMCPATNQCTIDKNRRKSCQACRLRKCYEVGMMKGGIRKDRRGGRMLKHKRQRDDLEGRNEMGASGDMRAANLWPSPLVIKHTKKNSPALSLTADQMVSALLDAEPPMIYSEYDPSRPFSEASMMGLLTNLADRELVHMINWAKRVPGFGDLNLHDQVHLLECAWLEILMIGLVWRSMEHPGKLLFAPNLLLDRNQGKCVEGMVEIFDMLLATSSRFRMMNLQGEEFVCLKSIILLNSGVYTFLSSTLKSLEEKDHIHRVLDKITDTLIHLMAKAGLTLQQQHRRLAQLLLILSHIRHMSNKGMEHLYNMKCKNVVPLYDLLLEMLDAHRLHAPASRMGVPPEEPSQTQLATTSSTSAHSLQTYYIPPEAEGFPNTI

With `COc1ccccc1Oc1c(NS(=O)(=O)c2ccc(C(C)(C)C)cc2)nc(-c2ncccn2)nc1OCCO`, the outcome in assay [1] is “inactive”; in [2], “inactive”; in the assay with CD40, CD40 (gene 958), “inactive”; in assay [3], “inactive”; in assay [4], “inactive”; in assay [5], “inactive”. The outcome in assay [6] is “inactive”; in the assay with CD69, CD69 (gene 969) [7], “inactive”; in assay [8], “inactive”; in assay [9], “inactive”; in assay [10], “inactive”; in assay [11], “inactive”. In addition, the outcome with KRT18 (gene 3875) was “inactive”; in [12] it was “inactive”; in assay [13], “inactive”; in the assay with CD69, CD69 (gene 969) [14] it was “inactive”.
In the case of `Cc1ccnc(N)c1`, the outcome in [15] was inactive.
For `CC(C)C1OCCN1CCOC(=O)NCCCCCCNC(=O)OCCN1CCOC1C(C)C` (stereo unspecified), the outcome in assay [1] is “inactive”; in assay [2] it was “inactive”; in the assay with CD40, CD40 (gene 958), “inactive”; in [3] it was “inactive”; in [4], “inactive”; in assay [5], “inactive”. The outcome in [6] is “inactive”; with CD69, CD69 (gene 969) [7], “inactive”; in assay [8], “inactive”; in assay [9], “inactive”; in [10], “inactive”; in assay [11], “inactive”. The outcome in the assay with KRT18 (gene 3875) was “inactive”; in [12], “inactive”; in assay [13], “inactive”; in the assay with CD69, CD69 (gene 969) [14], “inactive”.
For the molecule `CC/C=C\CCCCCO`, the outcome in assay [16] and in assay [15] was inactive.
For `OC(C(F)(F)F)(C(F)(F)F)C(O)(C(F)(F)F)C(F)(F)F`, the AC50 was 13.2 µM (active) and 12.3 µM (active) in assay [1]; 48.3 µM (active) in [2]; 29.8 µM (active) and 21.6 µM (active) with CD40, CD40 (gene 958); 24.4 µM (active) and 51.9 µM (active) in assay [3]; 23.9 µM (active) and 23.3 µM (active) in assay [4]; 7.65 µM (active) and 6.88 µM (active) in assay [5]. Further, the AC50 is 22 µM (active) and 21.7 µM (active) in [6]; 18.5 µM (active) and 17.7 µM (active) in the assay with CD69, CD69 (gene 969) [7]; 21.2 µM (active) and 20.9 µM (active) in assay [9]; 44.7 µM (active) in assay [10]; 22.7 µM (active) in [11]; 30 µM (active) in assay [12]. Moreover, the AC50 in [13] was 6.98 µM (active) and 8.04 µM (active); with CD69, CD69 (gene 969) [14] it was 12.9 µM (active) and 9.36 µM (active). Also, the outcome (in assay [2]; in assay [8]; in assay [10]; in assay [11]; with KRT18 (gene 3875)) was inactive.
Regarding `CCCCCCOC(=O)CCCCCCCC(=O)OCCCCCC`, the result in assay [17] and in [15] was inactive.
In the case of `CNC(=O)Nc1ccc(Cl)c(Cl)c1`, in assay [18], the molecule was classed as inactive.
With `COC(=O)CCCC(=O)O`, the call in assay [18] was inactive.
Still for that read-out and setting: with `CCCCCCCCOCCCN` the entry was “inactive”; with `Cc1oc(C)c(C(=O)Nc2ccccc2)c1C`, “inactive”; with `CC(C)CC(=O)C1C(=O)c2ccccc2C1=O`, “inactive”.

For the origin of these results see PubChem BioAssay (EPA / NIEHS).
